Bioassay records: PubChem BioAssay, National Center for Advancing Translational Sciences (NCATS)
A selection: hits, their analogues and other compounds. The true share with any hit is near 10%.
GLA spleen mod: inhibitors or activators of human alpha-galactosidase in spleen homogenate. P06280. human spleen homogenate, 4MU-alpha-Gal fluorescence, 40 min. Potency, µM (titrated, usually from 80 µM), for inactives: at the highest dose activity change, negative = inhibition, hits mostly inhibitors. hit rate 0.008% among 240,000. AID 2107;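 note: potency is the fitted concentration of half-maximal effect; 0% = enzyme with vehicle and -100% = no enzyme basal signal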
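Fluorogenic readout (Ex 365/Em 440 nm) of 4-methylumbelliferone released from 1 mM 4-MU-alpha-galactoside by spleen homogenate, 40 min at 37C, pH 5.0. Data normalized to no-enzyme and enzyme controls; Hill-equation AC50 from compound titrations.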
ALDH1A1 inh: blocks purified human ALDH1A1 activity; Purified ALDH1A1, NADH fluorescence, propionaldehyde substrate; hit rate 7.3% among 220,000; Potency, µM (titrated, usually from 75.3 µM), without a hit: at the highest dose activity, negative = inhibition, actives largely listed as inhibitors; AID 1030; P00352; active = well fitted inhibition curve with a large enough effect, not every such curve was filed as active; inconclusive = small, poorly fitted or top-dose-only effect, or another doubt; inactive = no such curve, though single readings can be large or run the other way;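 note: potency is the fitted concentration of half-maximal effect; plate controls were no enzyme wells and a reference inhibitor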
HPGD block: blocks human HPGD enzyme activity; Potency, µM, for the others: top-dose activity change, negative = inhibition, most hits filed as inhibitors; purified HPGD, NADH fluorescence kinetic, PGE2 substrate; P15428; hit rate 4.3% among 150,000; active = well fitted inhibition curve with a large enough effect, not every such curve was filed as active; inconclusive = small, poorly fitted or top-dose-only effect, or another doubt; inactive = no such curve, though single readings can be large or run the other way; note: potency is the fitted concentration of half-maximal effect
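20 nM HPGD preincubated 15 min at room temperature with compound in 50 mM Tris-HCl pH 8, 0.01% Tween 20. Started with 1 mM NAD+ and 30 uM prostaglandin E2; NADH fluorescence (360/450 nm) read 5 times over 30-s intervals, last minus first.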
PNC inhibitor: perinucleolar compartment assembly inhibition; PC3M PTB-GFP, PNC prevalence imaging, 16 h; hits give low values; activity change (PNC), negative = inhibition, % at 10 µM; hit rate 3.1% among 140,000;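 active = readout at or below -70, meaning at least 70% loss of cells showing the perinucleolar compartment, a nuclear body marking cancer cells; inconclusive = readout between -30 and a set limit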;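 note: plate controls were DMSO wells for no effect and camptothecin positive control wells for full effect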
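Read-out is percentage of cells bearing a perinucleolar compartment, from automated 20x imaging of fixed, Hoechst-stained PC3M PTB-GFP cells. Cells were seeded 4 h, then exposed 16 h to compound (23 nl of library stock) in duplicate plates.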
ALOX12 inhib: inhibitors of human 12-lipoxygenase (ALOX12). purified 12-hLO, xylenol orange hydroperoxide absorbance. P18054. AID 1452. hit rate 0.12% among 150,000. Potency, µM (series often up to 57.1 µM), inactives show top-dose activity change, negative = inhibition, hits mostly inhibitors; note: potency is the fitted concentration of half-maximal effect; nearly all actives have a fitted effect of over 55% in size
Target sequence (P18054 whole entry, looked up): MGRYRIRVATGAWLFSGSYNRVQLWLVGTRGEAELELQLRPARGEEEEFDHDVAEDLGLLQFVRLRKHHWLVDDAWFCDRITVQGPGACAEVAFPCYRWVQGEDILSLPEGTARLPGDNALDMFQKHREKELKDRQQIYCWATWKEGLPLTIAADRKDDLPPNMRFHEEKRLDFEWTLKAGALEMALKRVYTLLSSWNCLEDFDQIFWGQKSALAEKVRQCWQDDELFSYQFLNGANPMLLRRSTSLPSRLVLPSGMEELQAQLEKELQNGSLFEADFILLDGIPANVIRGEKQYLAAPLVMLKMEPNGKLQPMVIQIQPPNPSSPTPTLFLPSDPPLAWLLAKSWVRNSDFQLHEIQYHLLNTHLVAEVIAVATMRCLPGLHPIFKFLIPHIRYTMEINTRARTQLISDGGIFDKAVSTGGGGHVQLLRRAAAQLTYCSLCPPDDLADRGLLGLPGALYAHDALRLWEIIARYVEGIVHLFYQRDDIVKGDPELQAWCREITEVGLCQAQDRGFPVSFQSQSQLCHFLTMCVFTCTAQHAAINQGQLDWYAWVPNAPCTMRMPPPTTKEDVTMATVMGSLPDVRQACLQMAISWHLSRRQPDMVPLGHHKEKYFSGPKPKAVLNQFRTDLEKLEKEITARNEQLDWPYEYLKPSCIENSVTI
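Xylenol orange chromogenic assay: hydroperoxide from 12hLO oxidises Fe(II), giving red-shifted Fe(III)-XO absorbance. Conditions: 150 nM enzyme, 40 uM arachidonic acid, 25 mM Hepes pH 7.0, 0.01% Triton X-100, 30 min, room temperature.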
GLA inh pH 4.5: alpha-galactosidase A (human) inhibition, pH 4.5 | P06280 | purified enzyme, 4-MU-alpha-Gal fluorescence, pH 4.5 | activity change, negative = inhibition, % at 105 µM | 230,000 tested, under 10 active | AID 1467;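 note: 0% = full activity with enzyme and -100% = basal without enzyme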
Starred values were filed as active, the others as inactive; ? = inconclusive; nt = not tested or not shown; [ ] = another dose, or the depositor's remark. Unless noted, calls come from the whole dose curve; as a rule, active = well fitted curve in the direction sought with a large enough effect; inconclusive = small, poorly fitted or top-dose-only effect, or another doubt; inactive = no such curve, though single readings can be large; an effect the other way counts as inactive or inconclusive. Unless noted, % is set by controls: 0 for no effect and ±100 for the full control effect.

SMILES | GLA spleen mod | ALDH1A1 inh | HPGD block | PNC inhibitor | ALOX12 inhib | GLA inh pH 4.5
CCCc1nn(C)c2c(=O)[nH]c(-c3ccccc3OCC)nc12 | 8% | ? | ? | -9 | 2% | 2
Cc1cccc2sc(NNC(=O)C3COc4ccccc4O3)nc12 (stereo not drawn) | -7% | -4% | 28µM* | ? | -7% | -5
O=C(CC1CC2CCC1C2)NCc1cccs1 (stereo not drawn) | -7% | 8% | 16µM* | 4 | 0% | -2
COc1ccc(CC2(C)OC(c3ccccc3)=NN2C(C)=O)cc1 (stereo not drawn) | 8% | ? | -20% | 63 | 0% | -4
O=C(NC(=S)Nc1ccccc1N1CCCC1)c1cccc(F)c1 | 3% | 8.9µM* | nt | nt | nt | -4
CCOc1ccc(-c2cn3ccccc3n2)cc1 | -4% | ? | nt | nt | nt | 5
O=C(O)c1ccc(NS(=O)(=O)c2ccc3nnn(O)c3c2)cc1 | -5% | -7% | -18% | -107* | 5% | -1
CCOc1cccc2cc(C(=O)Nc3ccccc3-c3ccccc3)c(=O)oc12 | ? | 0.14µM* | -15% | 59 | -1% | -10
O=C(Cn1cnc2c(nnn2-c2ccc(F)cc2)c1=O)N1CCCc2ccccc21 | 7% | 28µM* | -23% | -23 | -11% | -2
Cc1cccc(C)c1NC(=O)CNC(=O)CCC(=O)c1cccs1 | -10% | -1% | -19% | 15 | -3% | -6
COc1ccc(OCC(O)CNC(=O)c2cccs2)cc1 (stereo not drawn) | 0% | nt | nt | nt | nt | 1
CCC(C)c1ccc(O)c(NC(=S)NC(=O)c2cccnc2)c1 (stereo not drawn) | 6% | 32µM* | nt | nt | nt | 0
C/C(=N\n1cnnc1)c1ccccc1 | 4% | 6% | nt | nt | nt | -4
Cc1ccc(C=Nc2ccccc2C(N)=O)cc1 | -1% | ? | ? | -113* | 0% | 1
O=C(O)C1CCCN1S(=O)(=O)c1ccc2ccccc2c1 (stereo not drawn) | 0% | 79% | ? | -100* | 7% | 1
Cc1ccc(OCC(=O)c2cc(C)n(Cc3cccs3)c2C)c([N+](=O)[O-])n1 | -8% | ? | nt | nt | nt | 6
CC[N+](CC)(CCO)CCCN1C(=O)C2CC=C(Cl)CC2C1=O (stereo not drawn) | 1% | 1% | -9% | -81* | -1% | -4
C=CCNC(=S)NNC(=O)c1ccc(OC(C)C)cc1 | -3% | ? | -16% | -91* | 2% | -14
O=C(COC(=O)CN1C(=O)C(=O)c2ccccc21)OCN1C(=O)c2ccccc2C1=O | -4% | 0.089µM* | -26% | 0 | -1% | 7
O=c1cc(Nc2ccc3c(c2)OCCO3)[nH]c(=O)n1C1CCCCC1 | -4% | 1µM* | -19% | -23 | 3% | -1
CCS(=O)(=O)c1ccc(Sc2nncn2C)c([N+](=O)[O-])c1 | -14% | 22µM* | nt | nt | nt | -12
CCOc1cc(CNCCO)cc(Br)c1OCc1ccccc1Cl | -3% | -11% | -11% | ? | 6% | -5
COc1ccc([N+](=O)[O-])cc1NC(=O)c1cc(C)c(C)o1 | -10% | 8% | nt | nt | nt | 5
Cc1nc(N)sc1-c1csc(Nc2ccccc2)n1 | 4% | 18µM* | -8% | -14 | -5% | -2
Fc1cccc(CSc2nc3ncccc3[nH]2)c1 | -28% | ? | 18µM* | 25 | -5% | 2
SMILES | GLA spleen mod | ALDH1A1 inh | HPGD block | PNC inhibitor | ALOX12 inhib | GLA inh pH 4.5
Cc1nc(N2CCCCC2)sc1C(=O)c1ccc(SCCO)c([N+](=O)[O-])c1 | 6% | 13µM* | nt | nt | nt | -13
c1ccc(Cn2c3ccccc3c3nnc(SCCN4CCCCC4)nc32)cc1 | -10% | ? | nt | nt | nt | -8
CCOC(=O)c1ccc(Nc2nnc3nc(C)cc(C)n23)cc1 | 23% | ? | 22µM* | 6 | 3% | 4
CN1N=C(C(=O)N2CCN(c3ccc([N+](=O)[O-])cc3)CC2)CCC1=O | 2% | ? | -10% | -94* | 1% | -14
COc1cccc(-n2c(COc3ccc(C)cc3)nnc2SCC(=O)O)c1 | -1% | -14% | 25µM* | 51 | 4% | 5
O=C(N/N=C\c1ccc(F)cc1)c1cc(OCC(F)(F)F)ccc1OCC(F)(F)F | 10% | 4% | -1% | -87* | -8% | 0
CN(C)/C=C/C(=O)c1ccc(Cl)cc1Cl | 5% | -4% | nt | nt | nt | 5
N#CCc1nc2ccccc2c(=O)[nH]1 | 3% | nt | nt | nt | nt | 3
CN1/C(=C\C(=O)c2cccnc2)C(C)(C)c2ccccc21 | -1% | 4% | -2% | -27 | -1% | -3
COc1ccc(C(C)=O)cc1COc1ccc(Cl)cc1Cl | 0% | 6% | nt | nt | nt | -14
O=C/C=C/c1ccc(O)cc1 | -7% | 3.5µM* | -14% | nt | 2% | -15
CSCC[C@@H](C(=O)O)N(C)C | nt | 7%[13.5 µM] | -5% | nt | -3%[11.4 µM] | nt
Cc1ccc2nc(NC(=O)CSc3nc4c(c(=O)n3C)SC(C)C4)sc2c1 (stereo not drawn) | 6% | 14µM* | ? | -3 | -17% | -24
O=C(CC(c1ccc(F)cc1)c1ccco1)Nc1nccs1 (stereo not drawn) | 4% | ? | nt | nt | nt | -10
O=C(NCc1ccc(Cl)cc1)c1cc(-c2ccco2)on1 | 4% | ? | nt | -1 | -8% | -2
C[C@H]1COc2c(N3CCN(C)CC3)c(F)cc3c(=O)c(C(=O)NCc4ccco4)cn1c23 | 8% | ? | -18% | nt | nt | -15
c1ccc(CCN(Cc2ccccc2)C2CCN(C3CCCC3)CC2)cc1 | -1% | 40µM* | nt | nt | nt | -6
Cc1nc2ncnn2c(N2CCN(C(=O)Cc3cccs3)CC2)c1C | -1% | 7.9µM* | -23% | -15 | -14% | 1
O=C(O)CCC/C=C\C/C=C\C=C\[C@@H](O)C/C=C\CCCCCO | 3% | -7% | -2% | nt | -2% | -3
Cc1ccc(-n2c(Cc3cccs3)nnc2SCC(=O)Nc2ccc(S(N)(=O)=O)cc2)cc1 | 10% | ? | -1% | 25 | -6% | 2
CC(CCc1ccccc1)NC(=O)/C=C/c1ccccc1 (stereo not drawn) | -1% | 11µM* | -4% | 52 | -3% | 4
COc1ccc(COC(=O)N/N=C2/C[C@@H](O)[C@@H](O)[C@@H]3[C@H]4C(=O)N(c5ccc(F)cc5F)C(=O)[C@@H]4CC[C@H]23)cc1 | -1%[17.5 µM] | -3%[13.5 µM] | nt | nt | nt | nt
CCOc1ccc(CN2CCN(Cc3cccn3-c3ncccn3)CC2CCO)cc1 (stereo not drawn) | 0% | -2% | nt | nt | nt | 0
